Assay results: the supplement of paper PMC11732987, “Enantioselective OTUD7B fragment discovery through chemoproteomics screening and high-throughput optimisation” (Communications Chemistry, 2025)

Columns and labels:
Assay in all cases: log2 ratio of Biotin-Ahx-Ub-VS probe labelling (fragment/DMSO); higher = less target engagement (more negative = stronger competition), active = hit call of the paper (q ≤ 0.05, log2 ratio ≤ -1)
Details in all cases: compound concentration: 200 uM; treatment time: 3 h
USP34 = USP34 (UniProt Q70CQ2)
In short: (§1)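 Triplicate samples of HEK293T lysate, 495 µg each, received fragment at 200 µM or vehicle for 3 h, followed by Biotin-Ahx-Ub-VS (0.5 µM final) for 1 h. After NeutrAvidin enrichment of labelled DUBs and LysC/trypsin digestion, peptides were run by diaPASEF LC-MS/MS. The values are average log2 fragment/vehicle ratios from global-median-normalised Spectronaut label-free quantities, tested by unpaired t-test on proteins having ≥2 unique peptides.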

USP36 = target: T1, USP36 (UniProt Q9P275)
T1 sequence (whole entry): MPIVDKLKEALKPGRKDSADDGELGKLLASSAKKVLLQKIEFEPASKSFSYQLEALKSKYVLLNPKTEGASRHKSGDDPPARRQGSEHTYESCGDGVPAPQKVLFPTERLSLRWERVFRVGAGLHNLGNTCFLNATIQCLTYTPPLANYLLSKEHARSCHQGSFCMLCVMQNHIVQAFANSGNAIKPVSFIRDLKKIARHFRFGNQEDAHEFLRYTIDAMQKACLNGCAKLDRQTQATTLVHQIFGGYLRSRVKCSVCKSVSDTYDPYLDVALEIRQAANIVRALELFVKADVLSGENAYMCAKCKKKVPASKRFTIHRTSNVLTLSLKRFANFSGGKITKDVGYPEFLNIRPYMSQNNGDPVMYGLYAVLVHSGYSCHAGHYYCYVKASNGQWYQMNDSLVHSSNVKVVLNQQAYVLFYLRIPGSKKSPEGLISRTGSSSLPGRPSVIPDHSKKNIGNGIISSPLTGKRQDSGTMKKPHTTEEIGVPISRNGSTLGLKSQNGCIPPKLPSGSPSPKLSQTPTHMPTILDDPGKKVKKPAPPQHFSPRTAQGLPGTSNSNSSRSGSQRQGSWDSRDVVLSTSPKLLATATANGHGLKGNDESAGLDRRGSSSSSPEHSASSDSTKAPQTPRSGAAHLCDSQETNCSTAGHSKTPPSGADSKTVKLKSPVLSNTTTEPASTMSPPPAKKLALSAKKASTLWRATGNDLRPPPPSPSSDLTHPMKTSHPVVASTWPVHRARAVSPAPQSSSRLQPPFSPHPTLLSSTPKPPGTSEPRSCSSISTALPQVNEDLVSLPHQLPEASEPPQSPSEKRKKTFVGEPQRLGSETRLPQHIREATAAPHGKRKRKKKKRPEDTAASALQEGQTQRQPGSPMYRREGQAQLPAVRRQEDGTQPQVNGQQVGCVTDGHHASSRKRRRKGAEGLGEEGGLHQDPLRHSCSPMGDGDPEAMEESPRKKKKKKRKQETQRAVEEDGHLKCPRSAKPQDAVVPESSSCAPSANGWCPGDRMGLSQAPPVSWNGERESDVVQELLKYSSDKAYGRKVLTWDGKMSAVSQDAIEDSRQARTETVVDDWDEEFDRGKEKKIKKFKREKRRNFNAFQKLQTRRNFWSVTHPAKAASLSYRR
In short: as §1

USP38 = target: T2, USP38 (UniProt Q8NB14)
T2 sequence (whole entry): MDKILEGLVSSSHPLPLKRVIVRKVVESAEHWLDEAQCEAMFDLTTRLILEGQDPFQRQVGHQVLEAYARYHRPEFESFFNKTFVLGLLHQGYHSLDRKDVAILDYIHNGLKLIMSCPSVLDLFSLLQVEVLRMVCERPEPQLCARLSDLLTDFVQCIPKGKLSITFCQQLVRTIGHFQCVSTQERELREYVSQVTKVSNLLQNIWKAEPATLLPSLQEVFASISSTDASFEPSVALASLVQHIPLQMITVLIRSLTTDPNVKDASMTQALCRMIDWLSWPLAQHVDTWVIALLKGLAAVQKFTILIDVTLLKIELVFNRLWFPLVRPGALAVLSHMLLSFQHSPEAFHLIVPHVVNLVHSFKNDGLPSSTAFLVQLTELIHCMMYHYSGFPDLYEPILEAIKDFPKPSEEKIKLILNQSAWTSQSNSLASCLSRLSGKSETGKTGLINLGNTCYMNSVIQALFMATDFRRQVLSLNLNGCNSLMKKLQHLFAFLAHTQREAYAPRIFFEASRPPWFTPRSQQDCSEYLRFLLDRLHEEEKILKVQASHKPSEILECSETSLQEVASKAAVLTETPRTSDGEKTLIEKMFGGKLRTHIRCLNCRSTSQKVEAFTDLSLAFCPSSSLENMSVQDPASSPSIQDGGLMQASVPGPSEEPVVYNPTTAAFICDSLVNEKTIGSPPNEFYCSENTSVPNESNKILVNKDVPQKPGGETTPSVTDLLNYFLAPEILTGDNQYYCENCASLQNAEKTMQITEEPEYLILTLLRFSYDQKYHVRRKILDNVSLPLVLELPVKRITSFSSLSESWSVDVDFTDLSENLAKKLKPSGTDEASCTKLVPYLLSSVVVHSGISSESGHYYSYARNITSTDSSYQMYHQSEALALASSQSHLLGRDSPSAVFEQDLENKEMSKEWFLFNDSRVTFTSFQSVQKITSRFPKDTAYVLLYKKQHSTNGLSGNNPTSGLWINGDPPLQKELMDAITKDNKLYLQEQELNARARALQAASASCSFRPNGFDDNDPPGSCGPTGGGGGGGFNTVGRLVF
In short: as §1

USP39 = target: T3, USP39 (UniProt Q53GS9)
T3 sequence (whole entry): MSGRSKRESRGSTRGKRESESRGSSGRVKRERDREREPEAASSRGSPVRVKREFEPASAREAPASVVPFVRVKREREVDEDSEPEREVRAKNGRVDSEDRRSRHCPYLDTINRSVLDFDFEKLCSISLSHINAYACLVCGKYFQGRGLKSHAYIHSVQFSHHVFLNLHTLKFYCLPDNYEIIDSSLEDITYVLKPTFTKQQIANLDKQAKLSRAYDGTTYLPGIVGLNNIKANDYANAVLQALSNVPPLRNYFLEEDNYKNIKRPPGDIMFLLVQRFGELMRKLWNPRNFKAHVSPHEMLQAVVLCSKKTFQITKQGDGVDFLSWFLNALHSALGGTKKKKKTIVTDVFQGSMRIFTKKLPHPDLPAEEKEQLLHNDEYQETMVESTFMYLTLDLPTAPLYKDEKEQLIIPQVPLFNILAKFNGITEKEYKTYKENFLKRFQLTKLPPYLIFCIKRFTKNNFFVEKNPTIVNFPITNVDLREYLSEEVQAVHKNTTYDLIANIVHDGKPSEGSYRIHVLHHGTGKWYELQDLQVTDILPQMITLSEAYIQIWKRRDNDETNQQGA
In short: as §1

USP4 = target: T4, USP4 (UniProt Q13107)
T4 sequence (whole entry): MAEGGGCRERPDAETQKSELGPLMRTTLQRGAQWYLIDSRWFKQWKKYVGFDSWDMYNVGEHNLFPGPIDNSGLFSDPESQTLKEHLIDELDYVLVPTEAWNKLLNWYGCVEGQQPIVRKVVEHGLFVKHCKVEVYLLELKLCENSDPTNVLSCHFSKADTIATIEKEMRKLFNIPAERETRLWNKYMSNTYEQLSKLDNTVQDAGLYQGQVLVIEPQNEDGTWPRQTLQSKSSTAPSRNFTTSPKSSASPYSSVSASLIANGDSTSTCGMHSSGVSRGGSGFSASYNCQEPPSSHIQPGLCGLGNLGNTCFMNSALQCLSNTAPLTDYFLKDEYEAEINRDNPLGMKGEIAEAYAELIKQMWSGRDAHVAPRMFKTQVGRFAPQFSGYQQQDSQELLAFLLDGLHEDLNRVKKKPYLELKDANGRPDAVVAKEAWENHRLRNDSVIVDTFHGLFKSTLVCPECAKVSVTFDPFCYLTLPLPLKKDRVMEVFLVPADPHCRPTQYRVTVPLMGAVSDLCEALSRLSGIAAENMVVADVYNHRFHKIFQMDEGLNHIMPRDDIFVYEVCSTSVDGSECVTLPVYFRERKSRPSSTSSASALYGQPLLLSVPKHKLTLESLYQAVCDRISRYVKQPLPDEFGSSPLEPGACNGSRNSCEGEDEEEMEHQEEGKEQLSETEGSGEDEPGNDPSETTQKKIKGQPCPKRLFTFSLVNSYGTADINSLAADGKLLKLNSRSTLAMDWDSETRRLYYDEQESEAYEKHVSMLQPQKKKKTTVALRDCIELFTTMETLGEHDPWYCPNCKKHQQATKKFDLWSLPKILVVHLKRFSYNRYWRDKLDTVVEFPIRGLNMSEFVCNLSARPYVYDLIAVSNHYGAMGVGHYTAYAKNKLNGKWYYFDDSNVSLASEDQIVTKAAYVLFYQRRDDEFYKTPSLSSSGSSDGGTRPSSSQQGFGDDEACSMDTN
In short: as §1

Measured: log2 ratio of Biotin-Ahx-Ub-VS probe labelling

Sequence of USP34 (Q70CQ2 whole entry, the tested form may be a part): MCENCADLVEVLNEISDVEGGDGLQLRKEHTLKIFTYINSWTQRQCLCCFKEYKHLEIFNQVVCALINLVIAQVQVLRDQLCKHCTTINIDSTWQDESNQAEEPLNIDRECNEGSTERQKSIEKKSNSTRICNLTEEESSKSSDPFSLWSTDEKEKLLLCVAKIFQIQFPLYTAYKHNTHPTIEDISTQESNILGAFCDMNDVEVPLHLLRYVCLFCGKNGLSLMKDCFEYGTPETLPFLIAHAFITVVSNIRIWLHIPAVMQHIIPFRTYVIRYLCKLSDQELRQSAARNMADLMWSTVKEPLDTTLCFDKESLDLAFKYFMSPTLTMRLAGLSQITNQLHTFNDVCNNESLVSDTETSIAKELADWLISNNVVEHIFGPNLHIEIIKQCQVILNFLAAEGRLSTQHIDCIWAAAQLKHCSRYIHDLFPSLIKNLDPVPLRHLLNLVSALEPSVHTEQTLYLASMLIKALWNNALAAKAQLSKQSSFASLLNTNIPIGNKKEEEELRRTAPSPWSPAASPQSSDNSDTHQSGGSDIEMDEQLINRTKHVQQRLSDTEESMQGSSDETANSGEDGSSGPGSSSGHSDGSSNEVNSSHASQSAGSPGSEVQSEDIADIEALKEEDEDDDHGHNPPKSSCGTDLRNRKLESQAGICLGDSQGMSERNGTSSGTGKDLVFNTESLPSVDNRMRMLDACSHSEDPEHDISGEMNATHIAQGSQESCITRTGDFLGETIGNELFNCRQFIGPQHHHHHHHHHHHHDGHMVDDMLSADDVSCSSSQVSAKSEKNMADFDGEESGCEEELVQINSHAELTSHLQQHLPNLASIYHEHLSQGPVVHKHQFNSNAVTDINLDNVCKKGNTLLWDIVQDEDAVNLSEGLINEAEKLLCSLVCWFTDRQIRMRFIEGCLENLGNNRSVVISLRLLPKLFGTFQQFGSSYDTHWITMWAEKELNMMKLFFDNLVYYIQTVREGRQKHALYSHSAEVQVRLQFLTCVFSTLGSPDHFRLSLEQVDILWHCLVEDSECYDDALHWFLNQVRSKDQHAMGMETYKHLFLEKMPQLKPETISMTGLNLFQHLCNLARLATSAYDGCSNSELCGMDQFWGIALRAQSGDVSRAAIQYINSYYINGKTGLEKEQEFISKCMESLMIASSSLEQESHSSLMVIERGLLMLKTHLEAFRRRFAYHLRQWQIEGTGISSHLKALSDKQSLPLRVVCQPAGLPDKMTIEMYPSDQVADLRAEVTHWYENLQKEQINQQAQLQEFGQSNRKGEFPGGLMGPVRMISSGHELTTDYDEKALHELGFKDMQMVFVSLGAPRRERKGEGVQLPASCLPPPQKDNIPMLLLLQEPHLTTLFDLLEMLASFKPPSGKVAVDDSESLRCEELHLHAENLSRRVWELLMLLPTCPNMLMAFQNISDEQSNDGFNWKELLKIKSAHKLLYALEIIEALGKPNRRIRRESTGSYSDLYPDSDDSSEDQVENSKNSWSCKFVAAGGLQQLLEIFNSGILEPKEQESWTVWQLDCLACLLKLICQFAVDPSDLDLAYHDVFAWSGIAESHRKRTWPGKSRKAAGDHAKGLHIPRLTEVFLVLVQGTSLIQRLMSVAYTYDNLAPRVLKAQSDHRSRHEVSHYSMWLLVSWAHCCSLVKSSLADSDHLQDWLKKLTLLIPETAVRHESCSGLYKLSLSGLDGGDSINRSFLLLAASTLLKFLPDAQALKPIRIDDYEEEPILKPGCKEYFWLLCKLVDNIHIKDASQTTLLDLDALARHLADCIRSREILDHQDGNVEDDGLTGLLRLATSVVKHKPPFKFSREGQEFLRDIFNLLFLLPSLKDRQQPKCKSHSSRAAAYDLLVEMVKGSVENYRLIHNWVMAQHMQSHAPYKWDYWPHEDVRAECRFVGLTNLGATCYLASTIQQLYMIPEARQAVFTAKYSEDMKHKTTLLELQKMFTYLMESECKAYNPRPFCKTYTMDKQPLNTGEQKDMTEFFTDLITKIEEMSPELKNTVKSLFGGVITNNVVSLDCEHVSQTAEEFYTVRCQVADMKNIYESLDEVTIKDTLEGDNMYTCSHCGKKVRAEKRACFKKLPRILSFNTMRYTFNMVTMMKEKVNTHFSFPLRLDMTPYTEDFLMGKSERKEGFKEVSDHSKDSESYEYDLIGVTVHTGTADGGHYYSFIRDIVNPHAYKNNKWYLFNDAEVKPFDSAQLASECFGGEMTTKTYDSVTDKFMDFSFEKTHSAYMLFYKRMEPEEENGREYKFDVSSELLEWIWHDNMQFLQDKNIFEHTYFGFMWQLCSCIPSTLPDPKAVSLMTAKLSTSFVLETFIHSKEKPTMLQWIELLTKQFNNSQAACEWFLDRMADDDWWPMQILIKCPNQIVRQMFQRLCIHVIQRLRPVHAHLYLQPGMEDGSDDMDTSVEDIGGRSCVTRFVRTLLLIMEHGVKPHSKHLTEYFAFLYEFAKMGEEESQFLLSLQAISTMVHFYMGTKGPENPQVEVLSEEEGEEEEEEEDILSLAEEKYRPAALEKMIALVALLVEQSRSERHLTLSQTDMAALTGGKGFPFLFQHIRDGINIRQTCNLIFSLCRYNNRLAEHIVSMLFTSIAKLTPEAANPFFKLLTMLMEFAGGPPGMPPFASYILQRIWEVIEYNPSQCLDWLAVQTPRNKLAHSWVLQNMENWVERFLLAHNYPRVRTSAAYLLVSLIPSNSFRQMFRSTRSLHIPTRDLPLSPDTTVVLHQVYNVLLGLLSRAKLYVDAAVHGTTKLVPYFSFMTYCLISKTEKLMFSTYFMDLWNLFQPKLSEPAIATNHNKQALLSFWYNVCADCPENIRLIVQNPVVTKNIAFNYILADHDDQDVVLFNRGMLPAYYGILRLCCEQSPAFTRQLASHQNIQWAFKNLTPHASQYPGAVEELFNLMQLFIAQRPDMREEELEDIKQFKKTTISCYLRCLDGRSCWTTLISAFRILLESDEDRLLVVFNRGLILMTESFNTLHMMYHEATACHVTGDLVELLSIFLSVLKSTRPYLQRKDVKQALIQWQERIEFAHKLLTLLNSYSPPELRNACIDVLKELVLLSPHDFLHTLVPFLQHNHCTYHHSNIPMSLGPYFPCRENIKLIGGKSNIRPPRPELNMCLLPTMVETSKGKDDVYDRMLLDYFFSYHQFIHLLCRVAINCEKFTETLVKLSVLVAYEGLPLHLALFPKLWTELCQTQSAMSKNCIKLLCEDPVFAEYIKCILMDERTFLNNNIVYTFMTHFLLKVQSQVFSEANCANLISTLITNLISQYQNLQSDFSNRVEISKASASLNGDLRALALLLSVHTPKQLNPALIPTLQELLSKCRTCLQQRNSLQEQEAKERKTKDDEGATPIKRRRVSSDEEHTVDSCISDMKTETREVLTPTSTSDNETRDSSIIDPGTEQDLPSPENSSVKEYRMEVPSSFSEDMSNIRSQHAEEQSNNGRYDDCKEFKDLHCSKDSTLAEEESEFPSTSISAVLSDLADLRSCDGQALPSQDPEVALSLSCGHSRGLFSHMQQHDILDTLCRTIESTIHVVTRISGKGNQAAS

O=C(O)C1Cc2ccccc2CN1C(=O)CCl (stereo not given)
inactive: USP34 -0.101 | USP36 -0.224 | USP38 -0.252 | USP39 -0.281 | USP4 -0.207
